Bioassay records: PubChem BioAssay, National Center for Advancing Translational Sciences (NCATS)
The entries come from a sample that favours hits as a whole.
KDM4E inh: JMJD2E (human) inhibition | B2RXH2 | actives 1.6% (n = 230,000) | Potency, µM (doses to about 57.1 µM), for inactives: at the top dose activity change, negative = inhibition, most hits filed as inhibitors | JMJD2E catalytic domain, FDH-coupled NADH fluorescence (FDH is formaldehyde dehydrogenase);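 also: potency is read from the fitted curve at half-maximal effect; 0% = wells with enzyme and -100% = buffer wells without enzyme; nearly all actives have a fitted effect of over 50% in size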
Six1-Eya2 inh: blocks human Six1 binding to Eya2 | actives 0.56% (n = 360,000) | AlphaScreen GST-Six1/His-Eya2 binding, biochemical; stronger effect = lower value | activity change, % (test concentration not listed) | Q15475+O00167; in the data active = activity change below about -65%; inconclusive = mostly about -30% to -63%
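GST-Six1 + His-Eya2 (5X stock: 250/500 nM); Tris pH 8.0, 300 mM NaCl, 0.05% BSA, 0.02% Tween 20; GSH donor/Ni acceptor beads; 1 h 37 °C dark; AlphaScreen readout.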
Eya2 inh: blocks the phosphatase activity of human Eya2. O00167. recombinant Eya2, OMFP fluorescence dephosphorylation (OMFP is methylfluorescein phosphate). Potency, µM (top dose mostly 76.9 µM), for the others: at the highest dose activity, negative = inhibition, usual class: inhibitors. actives 0.006% (n = 330,000); also: potency is read from the fitted curve at half-maximal effect
Target sequence (O00167 whole entry, looked up): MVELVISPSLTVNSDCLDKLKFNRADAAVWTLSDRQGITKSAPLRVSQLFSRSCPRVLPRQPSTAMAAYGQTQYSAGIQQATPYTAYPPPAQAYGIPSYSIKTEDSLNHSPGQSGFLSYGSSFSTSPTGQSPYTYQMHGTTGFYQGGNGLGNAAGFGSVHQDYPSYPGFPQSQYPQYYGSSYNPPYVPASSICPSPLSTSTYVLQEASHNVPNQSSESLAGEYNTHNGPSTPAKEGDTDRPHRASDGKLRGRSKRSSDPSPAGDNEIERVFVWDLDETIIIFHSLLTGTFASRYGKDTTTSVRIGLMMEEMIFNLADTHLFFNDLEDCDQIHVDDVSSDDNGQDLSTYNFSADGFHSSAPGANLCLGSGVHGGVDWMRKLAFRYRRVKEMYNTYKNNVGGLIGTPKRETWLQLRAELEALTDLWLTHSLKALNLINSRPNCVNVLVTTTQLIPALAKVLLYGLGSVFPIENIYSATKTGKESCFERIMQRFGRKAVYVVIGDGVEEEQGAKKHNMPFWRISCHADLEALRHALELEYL
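Eya2 protein (added as 0.2 uM solution) was preincubated with compound for 10 min at ambient temperature in 50 mM HEPES pH 7.5, 50 mM NaCl, 5 uM MgCl2, 0.05% BSA, 1 mM DTT. OMFP (added at 50 uM) then reacted 10 min; fluorescence read at 485/525 nm.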
CtBP-E1A inh: inhibitors of CtBP/E1A interaction. AlphaScreen GST-E1A/His-CtBP binding, 1536-well; stronger effect = lower value. activity change, % (no concentration beside the values). actives 0.49% (n = 340,000). AID 651724; in the data active = activity change below about -65%; inconclusive = mostly about -30% to -63%
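Homogeneous bead-based format: GST-tagged E1A captured on glutathione donor beads, His-tagged CtBP on nickel acceptor beads; compounds precede bead addition by 2 h at 37 °C.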
Anesthetic bind: binds horse apoferritin like a general anesthetic. P02791. apoferritin/1-aminoanthracene competitive binding, fluorescence. Potency, µM (top dose mostly 77.5 µM), for the others: top-dose activity change, negative = displacement, actives largely listed as inhibitors. actives 0.074% (n = 350,000). AID 485281; also: potency is read from the fitted curve at half-maximal effect; nearly all actives have a fitted effect of over 20% in size
Target sequence (P02791 2-175 limits assumed): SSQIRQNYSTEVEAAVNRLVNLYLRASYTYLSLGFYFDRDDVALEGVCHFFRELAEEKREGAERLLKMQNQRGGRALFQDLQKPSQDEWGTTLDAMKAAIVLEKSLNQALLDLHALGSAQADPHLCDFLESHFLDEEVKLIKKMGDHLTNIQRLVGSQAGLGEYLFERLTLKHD
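Horse-spleen apoferritin (10 uM) in 50% saturated 1-aminoanthracene in PBS was incubated 10 min at room temperature with compound. Fluorescence (ex 380, em 535 nm) was normalized to free and bound 1-AMA, with concentration-response fitted by a four-parameter Hill equation.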
GALK inhibitor: galactokinase (human) inhibition | P51570 | actives 0.007% (n = 270,000) | AID 1868 | Potency, µM (doses to about 57.5 µM), for the others: at the highest dose activity change, negative = inhibition, most hits filed as inhibitors | Purified GALK, Kinase-Glo residual ATP luminescence; also: potency is read from the fitted curve at half-maximal effect
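Kinase-Glo Plus luminescence measured ATP left after a 1 h room-temperature reaction. The reaction used 5 nM GALK, 100 uM galactose and 35 uM ATP at pH 8.0 (20 mM HEPES, 5 mM MgCl2, 60 mM NaCl, 1 mM DTT, 0.01% BSA).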
* marks the source's active call; other numbers are inactive results; ? = inconclusive; · = no result shown; ! = a repeat was not active; [ ] = another dose, or the depositor's remark. Unless noted, calls follow the shape of the dose curve; as a rule, active = well fitted curve in the direction sought with a large enough effect; inconclusive = small, poorly fitted or top-dose-only effect, or another doubt; inactive = no such curve, though single readings can be large; an effect the other way counts as inactive or inconclusive. Unless noted, % is scaled to controls: 0 for no effect and ±100 for the full control effect.

SMILES	KDM4E inh	Six1-Eya2 inh	Eya2 inh	CtBP-E1A inh	Anesthetic bind	GALK inhibitor
Nc1nnnn1CC(=O)N/N=C/c1cc([N+](=O)[O-])ccc1O	7.94µM*	-86.7*	6.0%	-80.8*	-11.1%	7.2%
COc1ccc(O[C@H]2C=C[C@@H](c3ccccc3)O[C@H]2COC(=O)CC/C(C)=N\OC[C@@H](O)COCc2ccco2)cc1	·	·	·	·	-5.9%[15.3 µM]	·
Nc1nc2ncc(C(=O)c3cc(F)ccc3O)cc2s1	-11.7%	-11.9	-3.6%	-8.4	-2.2%	0.7%
COc1ccc(C(=O)COC(=O)CN2CC(=O)Oc3ccccc32)cc1Br	107.9%	-93.0*	8.0%	-92.8*	8.4%	1.2%
Oc1ccc(-c2cn3c(n2)SCC3)cc1O	12.6µM*	?	-20.0%	-25.0	-19.7%	-0.4%
CC(C)c1cnc2c(c1SCC(=O)N1CCCCC1)c(=O)n(C)c(=O)n2C	·	·	·	·	-5.8%	·
COc1ccccc1CNC(=O)c1c[nH]c2ccc(S(=O)(=O)Nc3cc(C)cc(C)c3)cc2c1=O	·	·	·	·	-10.0%	·
O=C(NN=Cc1ccc(O)cc1O)c1ccccc1NS(=O)(=O)c1cccs1	·	?	7.1%	-80.0*	·	·
Cc1c(C=O)c(Cl)n(C)c(=O)c1C#N	20µM*	-2.9	3.0%	0.6	-3.7%	0.0%
O=C(Nc1cccc(Cl)c1)OCc1cnc(Cl)s1	2.7%	2.6	-12.3%	6.0	10µM*	-1.1%
O=C(N[C@@H]1CC[C@H](CCn2cc(-c3ccccn3)nn2)O[C@@H]1CO)c1ccncc1	·	-75.6*	·	-20.1	·	·
Nc1nnc(CC(=O)N/N=C/c2ccc(-c3ccc(F)cc3)o2)s1	?	-9.1	2.5%	-0.2	-7.4%	·
CCCc1ccc(OC(=O)CSc2nnc(-c3cccs3)o2)cc1	·	·	·	·	-8.0%	·
CN(C)c1ccc(N=Nc2ccccc2C(=O)OCC(=O)NCC2CCCCC2)cc1	-3.0%	-74.1*	-13.6%	-67.6*	?	-3.7%
CCOc1ccc(NC(=O)CSc2ccc(-c3ccccn3)nn2)cc1	7.9%	?	3.2%	-0.4	-4.3%	0.0%
O=C(/C=C/c1ccc([N+](=O)[O-])cc1)OCC(=O)N1CCOCC1	·	4.9	-9.5%	-24.7	·	·
Cc1nn(C(C)(C)C)c(OC(=O)c2cccc(F)c2)c1Sc1ccccc1	·	·	·	·	-12.4%	·
CC(=O)N[C@H](CS)C(=O)O	?	·	·	·	28.9%	·
Nc1nnc(CC(=O)N/N=C/c2ccc(-c3cccc(C(=O)O)c3)o2)s1	?	-65.7*	3.4%	-71.3*	-3.7%	·
COc1cccc(CNC(=O)Cn2c(=O)oc3cc(S(=O)(=O)N4CCCC4)ccc32)c1	·	·	·	·	-5.9%	·
COc1ccc2nc(C)cc(SCC(=O)N/N=C/c3ccc(O)c(O)c3)c2c1	5.01µM*	-72.2*	-7.8%	-71.8*	-8.9%	2.3%
O=C(c1ccc2c(c1)N(Cc1ccccc1)C(=O)c1ccccc1S2(=O)=O)N1CCN(c2ccccc2)CC1	·	·	·	·	3.4%	·
COc1ccc(NC(=O)CN2CCCN(Cc3ccc(Cl)cc3)S2(=O)=O)cc1Cl	·	·	·	·	48.3%	·
O=C(Nc1ccccc1C(F)(F)F)N1CCC(CN2CCc3ccccc3C2)CC1	·	·	·	·	-11.9%	·
COC(=O)C1=C(C)NC(=O)/C1=C\c1cc(C)n(-c2ccc(F)cc2)c1C	20µM*	-0.3	2.6%	-11.5	-5.1%	1.1%
SMILES	KDM4E inh	Six1-Eya2 inh	Eya2 inh	CtBP-E1A inh	Anesthetic bind	GALK inhibitor
C/C(=N\NC(=O)c1cc(O)cc(O)c1)c1ccc(NC(=O)Cc2ccccc2)cc1	·	-88.9*	3.7%	-89.0*	-15.0%	-7.8%
O=C(O)CCC(=O)C(=O)O (tested in a mixture with another compound)	-5.5%	·	·	·	6.2%	·
Cn1ccc2cc3c(cc21)CCN3C(=O)Nc1cccnc1	35.5µM*!	-5.7	1.8%	-19.5	·	·
CCN(CC)S(=O)(=O)c1ccc(NC(=O)COC(=O)CNS(=O)(=O)/C=C/c2ccccc2)cc1	1.5%	-14.3	-18.1%	-81.3*	-2.9%	-0.4%
CC[n+]1ccc2cc(OC)c(OC)cc2c1Cc1ccc(OC)c(OC)c1	25.1µM*	-1.4	?	-4.8	-5.1%	5.9%
S=C(NN=Cc1ccccn1)N(Cc1ccccn1)Cc1ccccn1	·	-90.9*	·	-94.1*	·	·
COc1ccc2c(c1)[C@]1(C)CCC(=O)C[C@H]1CC2	-26.9%	·	·	·	-7.3%	·
COC(=O)C1=CO[C@@H](C)[C@@H]2CN3CCc4c([nH]c5ccccc45)[C@@H]3C[C@H]12	·	·	·	·	-8.8%	·
CCN1CC2=C(OC(N)=C(C#N)C2c2cccs2)/C(=C/c2cccs2)C1 (stereo not given)	14.1µM*	-17.4	0.7%	-15.0	-5.1%	0.5%
O=C(CSc1ccc(-c2ccco2)nn1)NCc1ccc(Cl)cc1	11.6%	-0.4	-13.7%	-1.2	1.2%	-0.3%
COc1cnc(-c2ccccn2)nc1N(C)C	?	-89.1*	3.3%	-93.8*	-2.9%	-0.2%
O=C(NCCO)c1cc2cc(Cl)cc(Cl)c2oc1=O	?	-3.2	2.8%	1.4	-15.3%	-0.2%
COC(=O)C(C)CCCC(C)CCCC(C)CCCC(C)C (stereo not given)	·	·	·	·	0.3%	·
Cc1ccc(NC(=O)CCC(=O)N/N=C/c2ccccc2O)cc1	·	10.3	-3.8%	·	-7.1%	8.7%
NCCn1oc(=O)[nH]c1=O	·	·	·	·	4.2%	·
O=C(Cn1nnnc1-c1ccccc1F)Nc1ccc(F)c(F)c1	·	·	·	·	-1.5%	·
Cc1ccccc1NC(=S)N/N=C/c1ccc(O)cc1O	14.1µM*	-89.0*	3.9%	-97.4*	-9.3%	3.3%
O=C(CSC1=NNC(c2ccccn2)S1)Nc1cccc(Cl)c1 (stereo not given)	?	-89.2*	-2.8%	-96.0*	-14.3%	-0.8%
NC(c1csc(Nc2ncccn2)n1)C1CCCCC1 (stereo not given)	·	?	·	-67.5*	·	·
CN(C)c1ccc2nc3ccc(=O)cc-3sc2c1	·	?	·	0.0	·	·
C=CC1=C2C=C(C3CC3)N(C3CCCC3)C=C2C(=O)C(C)(OC(=O)c2ccco2)C1=O (stereo not given)	-16.4%[11.4 µM]	·	·	·	·	·
Oc1ccc(-c2cn3c(n2)SCC3)cc1	-2.4%	2.8	-7.3%	-1.6	-10.2%	1.5%
CCCc1n(CC)c2ccccc2[n+]1CC(O)COC1CCCCC1 (stereo not given)	-11.7%	3.6	14.0%	5.5	-5.0%	0.0%
Nc1ncnc2c1nc(Sc1ccc(Cl)cc1)n2[C@H]1OC2COP(=O)(O)O[C@@H]2C1O (stereo not given in full)	·	·	5.2%	·	·	·
